# From PubChem
# HP1b chromo inh: HTS for Inhibitors of HP1-beta Chromodomain Interactions with Methylated Histone Tails; AlphaScreen HP1-beta / biotin-H3K9me3 peptide binding; 0.56% of 390,000 active; Potency, µM (doses to about 114 µM), actives largely listed as inhibitors; further: nearly all actives have a fitted effect of over 70% in size
# Target sequence (P83916 whole entry, looked up): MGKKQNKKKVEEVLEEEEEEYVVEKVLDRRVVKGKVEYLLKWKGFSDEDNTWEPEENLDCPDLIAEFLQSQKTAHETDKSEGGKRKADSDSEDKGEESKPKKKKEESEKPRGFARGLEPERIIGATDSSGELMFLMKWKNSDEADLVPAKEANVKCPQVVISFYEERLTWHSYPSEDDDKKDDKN
#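 Compound inhibition of the preformed complex between 50 nM HP1-beta and 50 nM biotinylated H3K9me3 peptide was read by AlphaScreen. Buffer was PBS pH 7.4 with 0.01% Tween-20. Incubations ran 30 min at room temperature, with 10 ug/mL donor/acceptor beads.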
# BAZ2B inh: qHTS Assay for Inhibitors of BAZ2B; 4.4% of 360,000 active; AID 504333, 2011; AlphaScreen BAZ2B-H3K14Ac peptide displacement; Potency, µM (series often up to 114 µM), most hits filed as inhibitors; Bromodomain adjacent to zinc finger domain protein 2B (Homo sapiens), Q9UIF8; further: nearly all actives have a fitted effect of over 60% in size
#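 BAZ2B (50 nM) with biotin-H3(5-23)K14Ac peptide (50 nM) in PBS pH 7.4, 0.01% Tween-20, preformed 30 min, then compound 30 min at room temperature; top concentration 110uM. AlphaScreen streptavidin donor/nickel chelate acceptor beads (10 ug/mL final), 20 min dark, signal read.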
# L3MBTL1 block: qHTS Assay for the Inhibitors of L3MBTL1 | Lethal(3)malignant brain tumor-like protein 1 (Homo sapiens), Q9Y468 | AlphaScreen L3MBTL1–H3K9me1 peptide binding | Potency, µM (titrated, usually from 57.1 µM), most hits filed as inhibitors | 0.66% of 230,000 active; further: nearly all actives have a fitted effect of over 60% in size
#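 L3MBTL1 50 nM + b-AHA-H3(1-15)K9me1 75 nM, 30 min RT; compound added, 30 min RT; streptavidin donor/Ni-chelate acceptor beads 10 ug/mL each final, 30 min RT dark; AlphaScreen read.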
# Sfp inh: qHTS Assay for Inhibitors of Bacillus subtilis Sfp phosphopantetheinyl transferase (PPTase); 3.5% of 310,000 active; 4'-phosphopantetheinyl transferase ffp (Bacillus subtilis), Q9F4F7; AID 1490, 2009; Biochemical Sfp PPTase activity, qHTS; Potency, µM, hits mostly inhibitors;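 further: the enzyme is Sfp with the accession as filed and its product quenches rhodamine fluorescence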
#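 After 15 min at room temperature with compound, 15 nM Sfp received 5 uM rhodamine-CoA plus 12.5 uM BHQ-2-ybbR (50 mM Hepes pH 7.6, 10 mM MgCl2). Rate came from the fluorescence difference over 30 min, ex 525/em 598 nm.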
# JMJD2A Tudor: qHTS Assay for Inhibitors of JMJD2A-Tudor Domain; Lysine-specific demethylase 4A (Homo sapiens), O75164; AlphaScreen JMJD2A-Tudor / H3K4me3 peptide binding; Potency, µM (series often up to 114 µM), most hits filed as inhibitors; 4.4% of 390,000 active; AID 504339, 2011; further: nearly all actives have a fitted effect of over 50% in size
# G9a block: qHTS Assay for Inhibitors of Histone Lysine Methyltransferase G9a. G9a H3K9 monomethylation, AlphaScreen, 2 h. Potency, µM (highest dose often 102 µM), hits mostly inhibitors. 8.8% of 350,000 active; further: nearly all actives have a fitted effect of over 75% in size
# Target sequence (Q96KQ7 913-1193 limits assumed): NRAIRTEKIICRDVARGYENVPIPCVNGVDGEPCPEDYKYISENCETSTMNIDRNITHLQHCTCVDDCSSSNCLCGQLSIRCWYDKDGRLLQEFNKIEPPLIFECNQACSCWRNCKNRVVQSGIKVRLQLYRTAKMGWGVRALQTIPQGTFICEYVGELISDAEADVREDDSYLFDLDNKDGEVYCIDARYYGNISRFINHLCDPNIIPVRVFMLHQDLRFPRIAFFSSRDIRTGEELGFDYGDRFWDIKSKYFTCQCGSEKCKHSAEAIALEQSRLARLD
#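 G9a (20 nM) preincubated 15 min RT with compounds, then 500 nM biotinylated H3K9 peptide and 20 uM SAM added; 2 h RT reaction. Monomethyl-H3K9 product detected by AlphaScreen with anti-H3K9me1 antibody, streptavidin donor and anti-rabbit IgG acceptor beads.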
# A number is an active result; – = inactive; ? = inconclusive; · = no result given; [ ] = remark or other dose. An excerpt weighted towards active compounds, which were near 12% of everything screened. The call rests on the fitted dose curve; in most records, active means well fitted curve in the direction sought with a large enough effect; inconclusive means small, poorly fitted or top-dose-only effect, or another doubt; inactive means no such curve, though single readings can be large; an effect the other way counts as inactive or inconclusive.
SMILES,HP1b chromo inh,BAZ2B inh,L3MBTL1 block,Sfp inh,JMJD2A Tudor,G9a block
CCC(C)NS(=O)(=O)c1ccc(N2CCCCS2(=O)=O)cc1 (configuration not stated),–,–,·,·,–,–
COCCn1c(=O)c(-c2cc(F)cc(F)c2)nc2cnc(Oc3cccc(Cl)c3)nc21,·,·,·,–,·,–[12.7 µM]
Cc1ccc(C)c(Cn2nnc3c(=O)[nH]c(C4CCCN(C(=O)C5CCCCC5)C4)nc32)c1 (configuration not stated),–,?,·,50µM,–,–[12.7 µM]
COc1ccc2nc(N3CCCCC3)c(/C=C3\SC(=S)NC3=O)cc2c1,?,25µM,?,–,28µM,11µM
Cc1ccc(NCCC(=O)c2cccs2)cc1C,?,?,–,–,56.2µM,31.6µM
O=C(CN1CCc2ccccc2C1)Nc1cccc(S(=O)(=O)N2CCCC2)c1,?,·,–,?,?,4µM
O=C(O)CSCC(=O)N1N=C2/C(=C/c3ccccc3)CCCC2C1c1ccccc1 (configuration not stated),–,–,·,–,–,50µM
O=C(Cn1nc(-c2ccco2)ccc1=O)Nc1cc(C(F)(F)F)ccc1Cl,–,–,·,–,–,–
CC(Sc1nnc(-c2cccnc2)n1N)C(=O)NCCC1=CCCCC1 (configuration not stated),–,–,–,·,–,56.2µM
CCOC(=O)c1ccc(N2C(=O)CC(NC3CCN(C(=O)c4cccc(Cl)c4)CC3)C2=O)cc1 (configuration not stated),–,–,–,–,–,15.8µM
CN1C(=O)Nc2cccc3cccc1c23,–,–,·,–,–,–
O=C(Oc1cccc(C(=S)N2CCOCC2)c1)c1ccc([N+](=O)[O-])cc1,?,?,·,–,?,32µM
O=C(NCC1COc2ccccc2O1)c1cc(S(=O)(=O)N2CCOCC2)c(Cl)cc1Cl (configuration not stated),–,–,–,·,–,31.6µM
COc1cccc(CN2CC(C(=O)N(C)Cc3nc4ccc(F)cc4[nH]3)CCC2=O)c1 (configuration not stated),–,–,·,–,–,·
Cc1ccc(Nc2nc(N)nc(CN3CCN(C(=O)c4ccco4)CC3)n2)cc1Cl,–,–,–,–,?,50.1µM
O=C(N/N=C/C=C/c1ccco1)c1ccccc1Cl,–,–,·,40µM,–,?
COc1cccc2c1CCCC2CCCN1CCN(C2CCCCC2)CC1 (configuration not stated),·,·,·,–,·,·
COc1ccc(S(=O)(=O)NCCc2cn3ccsc3n2)cc1,–,–,·,·,–,–
CCN(CC)c1ccc(C(=S)N2CCN(c3ccccc3)CC2)cc1,?,10µM,–,?,–[11.4 µM],11µM
CCOc1ccc(NC(=O)Nc2ccc3nsnc3c2)cc1,–,–,–,–,–,–
COc1cc(NC(=O)COc2ccc(Cl)cc2)ccc1NC(=O)C(C)C,–,–,·,–,–,25µM
O=C(NCc1ccc2c(c1)OCO2)c1ccc(N2CCCCCC2)c([N+](=O)[O-])c1,?,?,–,–,?,35µM
Cc1c(-c2ccccc2)n[nH]c1C(=O)NN,–,–,–,–,–,39.8µM
CC(C)c1ccc(C(=O)Nc2ccc(-c3nc4ccccc4s3)c(Cl)c2)cc1,–,–,·,·,–,–
CCc1ccc(N2CC(C(=O)N/N=C/c3cc([N+](=O)[O-])ccc3O)CC2=O)cc1 (configuration not stated),–,50.1µM,?,–,39.8µM,–
SMILES,HP1b chromo inh,BAZ2B inh,L3MBTL1 block,Sfp inh,JMJD2A Tudor,G9a block
COC(=O)[C@H]1C2CC3c4[nH]c5ccccc5c4CCN3CC2CC[C@@H]1O (some centres not stated),·,·,·,–,·,–
Cc1cc(C)cc(C(=O)Nc2ccc(-c3nc4ncccc4o3)cc2)c1,–,–,·,·,–,?
COc1cc(/C=C/c2cccc[n+]2C)ccc1OCC(=O)Nc1cccc(Cl)c1,–,?,·,–,–,50.1µM
CCCCn1c2ccc(C)cc2c2nnc(SCCN3CCCCC3)nc21,–,–,·,–,–,?
CN(C)c1ccc(CN(Cc2ccco2)C(=O)c2ccco2)cc1,?,?,·,–,32µM,45µM
CN1CCN(C(=O)Nc2cccc(Cl)c2)c2cccnc21,–,–,·,·,–,–
CCCCn1c(N)c(N(CCOC)C(=O)C2CCN(S(=O)(=O)c3ccc(C)c(C)c3)CC2)c(=O)[nH]c1=O,–,–,–,·,–,50.1µM
CC(=O)N[C@@H](CSC(=O)[C@]1([C@@H](O)C(C)C)NC(=O)[C@H](C)[C@@H]1O)C(=O)O,·,·,·,–,·,–[12.7 µM]
CCN1CCN(Cc2ccc(NC(=O)c3ccc(C)c(NC(=O)c4cc(-c5ccc(Br)cc5)n[nH]4)c3)cc2C(F)(F)F)CC1,–,?,·,79µM,?,?
CCOC(=O)c1c(-c2ccc(OCC)cc2)csc1NC(=O)CCN1C(=O)c2ccccc2C1=O,·,–,–,–,·,–
CN(CC(=O)Nc1cccc(F)c1)C(=O)c1ccc2c(c1)CC(c1ccccc1)OC2=O (configuration not stated),–,?,–,·,?,14µM
CC1(C)CC(=O)C(C2C3=C(CC(C)(C)CC3=O)Oc3ccccc32)=C(O)C1 (configuration not stated),–,–,·,–,–,71µM
CC(C)CSc1ccc(S(=O)(=O)NCC(=O)O)cc1[N+](=O)[O-],–,–,–,–,–,50.1µM
CCOc1ccccc1NC(=O)CSc1ccc2nnc(CCNS(=O)(=O)c3ccccc3)n2n1,–,–,·,·,?,–
Cc1ccc2c(ccc(=S)n2C)c1,–,?,·,–,–,40µM
O=S1(=O)N=C(Nc2ccc(O)cc2)c2ccccc21,–,–,–,–,–,–
CCCCn1nc(C(=O)Oc2ccc3c(C)cc(=O)oc3c2)c2ccccc2c1=O,–,–,–,–,–,2.82µM
Cc1cccc(OCCCCCNCCO)c1,–,–,–,–,–,–
C=C(Nc1ccc(OCC)cc1)Nc1ccc(OCC)cc1,·,·,·,–,·,–[12.7 µM]
COc1ccc2c(c1)cc(CNc1ccc(OC)c(OC)c1)c(=O)n2CC(=O)Nc1ccccc1C,–,–,·,·,–,?
CC1CCCN(c2ccc(C(=O)Nc3ccc4c(c3)OCO4)cc2[N+](=O)[O-])C1 (configuration not stated),?,?,–,–,?,22µM
COc1ccc(S(=O)(=O)N2CCN(C)CC2)cc1,–,–,–,–,–,–
CCC(=O)Nc1nnc(Sc2ccc(N(C)C)cc2)s1,–,–,–,–,–,?
Cc1ccc(C)c2[nH]c(=O)c(C(c3nnnn3Cc3ccco3)N3CCc4ccccc4C3)cc12 (configuration not stated),–,–,–,20µM,–,31.6µM
Cc1cc(C)c2c(n1)sc1c(=O)n(-c3cc(Cl)ccc3C)nnc12,–,–,·,·,–,–
